PubChem BioAssay

What was measured:
[1] = system: Botulinum neurotoxin type F light chain protease (Clostridium botulinum); test: Clostridium botulinum type F light chain protease inhibitors, microsphere substrate cleavage, validation (AID 588459); conditions: multiplex microsphere protease substrate cleavage assay, flow cytometry; at 10 µM; stronger effect = higher value
[2] = target: Botulinum neurotoxin type A (Clostridium botulinum) (UniProt P0DPI0); test: BoNT/A light chain protease inhibitors, biochemical, multiplex microsphere flow cytometry, validation set (AID 588460); conditions: at 10 µM, stronger effect = higher value
[3] = target: Lethal factor (Bacillus anthracis) (UniProt P15917); test: Bacillus anthracis lethal factor inhibition, microsphere flow cytometry protease assay, validation at 10 µM (AID 588461); conditions: multiplex microsphere protease cleavage assay, stronger effect = higher value

Measured: inhibition

CC(C)(C)NCC(O)COc1cccc2c1C[C@H](O)[C@H](O)C2 (some centres not stated)
inactive: [1] -2.3% | [2] 0.4% | [3] 1.6%

Cc1cccc(N2C(=O)C3C(c4ccccc4)OC4(C(=O)c5ccccc5C4=O)C3C2=O)c1 (configuration not stated)
inactive: [1] 4.6% | [2] 1% | [3] -3.5%

CCc1nc(N)nc(N)c1-c1ccc(Cl)cc1
inactive: [1] 0.4% | [2] -0.6% | [3] -2.6%

CC(C)=CCC(C)(C)/C=N/NC(N)=O
inactive: [1] 1.8% | [2] 0.6% | [3] 10.3%

O=C(Nc1nc2ccccc2s1)c1ccc(F)cc1
inactive: [1] -5.1% | [2] -1.5% | [3] -5.8%

C/C(CCc1oc2ccc(Cl)cc2c1-c1ccc(C)o1)=N\O
inactive: [1] 1.6% | [2] -0.7% | [3] -3.2%

COc1ccc(C(=O)O)cc1F
inactive: [1] -1.9% | [2] -0.6% | [3] -1.1%

COc1cc(OC)c(-c2nc3cnccc3n2C)cc1OC
inactive: [1] -2.3% | [2] -1.9% | [3] -1.6%

CC(C)[C@H]1CN(C)CCN1Cc1cn(C)nc1-c1cccc(Cl)c1
inactive: [1] 12% | [2] 8.3% | [3] 8.2%

CC(C)CN1CCN(Cc2ccc3ncccc3c2)CC1CCO (configuration not stated)
inactive: [1] -0.3% | [2] 0.8% | [3] 0.5%

CCN(Cc1ccncc1)Cc1nc(Cc2ccccc2Cl)no1
inactive: [1] -4.4% | [2] -0.8% | [3] -2.6%

O=P(O)(O)CP(=O)(O)O
inactive: [1] -9% | [2] -3% | [3] -3.7%

CCCCN(CCCC)CCCOC(=O)c1ccc(N)cc1
inactive: [1] -1.6% | [2] 0.8% | [3] 1.4%

COc1cc(C(=O)NCCCCCC(=O)O)cc(OC)c1OC
inactive: [1] 1.3% | [2] -0.4% | [3] -13.3%

CCC(NC(C)C)C(O)c1ccc(O)c(O)c1 (configuration not stated)
inactive: [1] -5.4% | [2] -0.9% | [3] -4%

CC(C)NNC(=O)c1ccncc1
inactive: [1] 1.2% | [2] 1.3% | [3] -7.1%

CC(=O)[C@H]1CC[C@H]2[C@@H]3CCC4=CC(=O)CC[C@]4(C)[C@H]3[C@H](O)C[C@]12C
inactive: [1] -0.3% | [2] -1.3% | [3] -5.3%

O=C(CCCN1CC=C(n2c(=O)[nH]c3ccccc32)CC1)c1ccc(F)cc1
inactive: [1] -1.3% | [2] -1% | [3] -5.4%

CC(C)CCn1c(N2CCc3ccccc3C2)nc2c1c(=O)[nH]c(=O)n2C
inactive: [1] -1.6% | [2] 0.3% | [3] 4%

Cc1[nH]c2ccccc2c1C(=O)CN1CCCC1
inactive: [1] 0.8% | [2] 0.2% | [3] -1.1%

CCn1c(/C=C/c2ccccc2)nc2ccccc2c1=O
inactive: [1] 2.4% | [2] -1.7% | [3] 7.2%

CC(CCc1ccccc1)NC(=O)/C=C/c1ccccc1 (configuration not stated)
inactive: [1] 4.2% | [2] 0.4% | [3] 1.8%

O=C(CN1CC[n+]2c(-c3cccs3)csc21)c1ccc(Br)cc1
inactive: [1] 0.8% | [2] -0.2% | [3] -1.6%

Cc1ccc2[nH]c3c(=O)n(CCc4cnc[nH]4)cnc3c2c1
inactive: [1] -6.6% | [2] -0.7% | [3] -10.5%

COc1c2c(nc3occc13)C(CC=C(C)C)(OC)C(O)CC2 (configuration not stated)
inactive: [1] 0.8% | [2] 0.9% | [3] -4.1%

CC(C)OC(=O)C1C2C=CC3(CN(CC4CCCO4)C(=O)C13)O2 (configuration not stated)
inactive: [1] 0.2% | [2] 0.8% | [3] -2.9%

O=C(CCCn1c(=O)oc2ccccc21)N1CCN(c2ccc(F)cc2)CC1
inactive: [1] 1.1% | [2] 0.2% | [3] -4.7%

COc1cc(C2C(C(C)=O)=C(O)C(=O)N2c2ccc(C)cc2)ccc1O (configuration not stated)
inactive: [1] -1.4% | [2] 0.2% | [3] 0%

CCn1c(=N)c(C(=O)NC)cc2c(=O)n3cccc(C)c3nc21
inactive: [1] 3.8% | [2] 3.8% | [3] 5.6%

COc1ccc(-c2noc(-c3ccccc3-c3ccccc3)n2)cc1
inactive: [1] -1.9% | [2] -0.7% | [3] -1.9%

COc1ccc(OC(C)C(=O)Nc2ccccc2F)cc1 (configuration not stated)
inactive: [1] 0.8% | [2] -0.2% | [3] 1.9%

COc1c(O)ccc2c1CN1CCc3cc4c(cc3C1C2)OCO4 (configuration not stated)
inactive: [1] -8.1% | [2] -2.1% | [3] -16.1%

Cc1ccc2c(c1)c1c3n2CCCNC3CCC1 (configuration not stated)
inactive: [1] 9.2% | [2] 1.9% | [3] 0.5%

Cc1nonc1CN(C)C(=O)c1ccc(OC2CCN(Cc3ccccn3)CC2)cc1
inactive: [1] 0% | [2] -1.4% | [3] -0.2%

COc1cccc(CN2C(=O)N(C(C)C)C(N(O)C(=O)NC(C)C)C2(C)C)c1OC (configuration not stated)
inactive: [1] -1.7% | [2] -0.8% | [3] -2.1%

CC(=O)N(CCC1(c2ccc(C)cc2)CCOC(C(C)C)C1)Cc1ccco1 (configuration not stated)
inactive: [1] -5.3% | [2] 0% | [3] -7.5%

COC1(C)CC2C(CC1OC(=O)c1cc([N+](=O)[O-])cc([N+](=O)[O-])c1)C2(C)C (configuration not stated)
inactive: [1] -3.2% | [2] -0.5% | [3] -5.5%

CC(COc1ccccc1)NC(C)C(O)c1ccc(O)cc1 (configuration not stated)
inactive: [1] -1.7% | [2] 0.2% | [3] 0.2%

CCN(CC)c1ccc(C2=NNC(=O)CC2C)cc1[N+](=O)[O-] (configuration not stated)
inactive: [1] -2.1% | [2] -0.3% | [3] -6.2%

CSCCC(NC(=O)/C(=C/c1ccc2c(c1)OCO2)NC(=O)c1cccc([N+](=O)[O-])c1)C(=O)O (configuration not stated)
inactive: [1] -1.7% | [2] 0.6% | [3] -9.5%

CC(C)C1CC(CCNCc2ccc(N(C)C)cc2)(c2ccccc2)CCO1 (configuration not stated)
inactive: [1] -3.7% | [2] -1.8% | [3] -9.1%

O=C(O)C[C@@H](O)C(=O)O
inactive: [1] 0.4% | [2] -0.4% | [3] -1.2%

COc1ccc(C(=O)/C=C2/c3ccccc3CC(C)(C)N2C)cc1
inactive: [1] -2.7% | [2] -1.8% | [3] -1.2%

Cc1ccc(-n2ncc3c(Nc4cccc(C(=O)O)c4)ncnc32)cc1
inactive: [1] 0.7% | [2] -1.1% | [3] 1.7%

CC1CC(OC(=O)C(O)c2ccccc2)CC(C)(C)N1C (configuration not stated)
inactive: [1] -2.4% | [2] -1.7% | [3] -6.1%

Cc1ccccc1OCCSc1nc2ncnc(N)c2[nH]1
inactive: [1] 0.8% | [2] -1% | [3] 0.1%

COc1ccc2cc(-c3nc4ccccc4n3C)c(=O)oc2c1
inactive: [1] 2% | [2] 1.8% | [3] 1%

COc1cc(OC)c2c(C)c(Cl)c(=O)oc2c1
inactive: [1] 1.9% | [2] -0.8% | [3] -3.3%

COC(=O)C1=C(C)NC(C)=C([N+](=O)[O-])C1c1ccccc1C(F)(F)F (configuration not stated)
inactive: [1] -0.4% | [2] -1% | [3] -11.2%

Cc1onc(-c2c(Cl)cccc2Cl)c1C(=O)NC1C(=O)N2C1SC(C)(C)C2C(=O)O (configuration not stated)
inactive: [1] 1.2% | [2] 0.2% | [3] 2.3%

CC(C)=CCCC1=CCC2C(=O)NNC(=O)C2C1 (configuration not stated)
inactive: [1] -1.6% | [2] -1% | [3] 3%

COc1cc2nc(-c3ccccc3)nc(N3CCCC3)c2cc1OC
inactive: [1] -1.8% | [2] -1.5% | [3] -4.3%

C[C@H]1C[C@H]2[C@@H]3CCC4=CC(=O)C=C[C@]4(C)[C@@]3(Cl)[C@@H](O)C[C@]2(C)[C@@]1(O)C(=O)CO
inactive: [1] 4.5% | [2] -0.1% | [3] 2.1%

Cc1ccc2c(c1)C(O)(CC(=O)/C=C/C=C/c1ccccc1)C(=O)N2 (configuration not stated)
inactive: [1] -1.2% | [2] -0.9% | [3] -8.4%

Cn1c(=O)[nH]c2nnc(-c3ccc(Cl)c(Cl)c3)nc2c1=O
inactive: [1] -0.1% | [2] 0.4% | [3] -4.1%

O=C(Oc1cccccc1=O)c1ccccc1
inactive: [1] 1.1% | [2] -1.5% | [3] 0.9%

COC(=O)c1ccc(CC(=O)c2ccc(O)cc2O)o1
inactive: [1] -3.4% | [2] -0.8% | [3] -5.4%

COc1cccc(NC(=O)C2CC(=O)OC23CCOC(C)(C)C3)c1 (configuration not stated)
inactive: [1] -5.5% | [2] -1.3% | [3] -8.2%

COc1ccc(/C=C2\CCc3ccccc3C2=O)c(OC)c1OC
inactive: [1] 6.4% | [2] 0.8% | [3] 3.9%

COc1ccc(-c2[nH]ncc2C=O)cc1OC
inactive: [1] -3.5% | [2] -0.8% | [3] -2.5%

CC(C)NCC(O)COc1ccc(CCOCC2CC2)cc1 (configuration not stated)
inactive: [1] -0.9% | [2] -3.6% | [3] 1.3%

CCCNCC(O)COc1ccccc1C(=O)CCc1ccccc1 (configuration not stated)
inactive: [1] 1.5% | [2] 0% | [3] -1.2%

CC1(c2ccccc2)CC(C)(C)N2C(=O)C(=O)c3cccc1c32 (configuration not stated)
inactive: [1] 0.5% | [2] 1.2% | [3] -0.4%

COc1ccc(NC(=S)NCCc2c[nH]c3ccccc23)cc1
inactive: [1] -0.4% | [2] -0.9% | [3] 0.4%
